Experimental data reported in the supplement of paper PMC10681739.

Experiments:
RUNX1 [1] = molecular target: RUNX1 (UniProt Q01196); assay: RUNX1 binding intensity (PBM fluorescence), RUNX1 alone (arbitrary fluorescence units); higher = stronger binding; conditions: RUNX1 concentration 2 nM; ETS1 concentration 0 nM
Description: (§1)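 Cooperative gcPBM on 36-bp genomic probes with neighbouring ETS1 and RUNX1 sites. Recombinant human RUNX1 (2 nM) was incubated alone or with ETS1 (25 nM) and detected with anti-RUNX1 antibody plus Alexa488 secondary. Values are medians over 4 replicate spots; the RUNX1+ETS1 data were normalised to the RUNX1-only data. The probes sit in constant array flanks that are not printed.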

ETS1 = molecular target: T1, ETS1 (UniProt P14921); assay: ETS1 binding intensity (PBM fluorescence) in presence of RUNX1, normalised to ETS1-only experiment (arbitrary fluorescence units); higher = stronger binding; conditions: ETS1 concentration 1 nM; RUNX1 concentration 25 nM
T1 sequence: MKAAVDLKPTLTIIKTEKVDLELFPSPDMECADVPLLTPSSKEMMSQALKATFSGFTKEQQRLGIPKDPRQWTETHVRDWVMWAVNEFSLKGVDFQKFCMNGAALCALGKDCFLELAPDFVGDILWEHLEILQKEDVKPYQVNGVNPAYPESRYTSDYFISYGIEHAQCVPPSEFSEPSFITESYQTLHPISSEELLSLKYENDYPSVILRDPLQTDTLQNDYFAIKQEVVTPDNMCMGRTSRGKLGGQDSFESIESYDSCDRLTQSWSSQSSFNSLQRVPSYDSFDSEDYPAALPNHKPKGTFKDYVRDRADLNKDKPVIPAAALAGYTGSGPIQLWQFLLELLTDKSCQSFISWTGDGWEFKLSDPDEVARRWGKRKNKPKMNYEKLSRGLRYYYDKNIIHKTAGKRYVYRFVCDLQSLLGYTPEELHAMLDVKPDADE

RUNX1 [2] = molecular target: RUNX1 (UniProt Q01196); assay: RUNX1 binding intensity (PBM fluorescence) in presence of ETS1, normalised to RUNX1-only experiment (arbitrary fluorescence units); higher = stronger binding; conditions: RUNX1 concentration 2 nM; ETS1 concentration 25 nM
Description: as §1
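Throughout, for RUNX1 binding intensity (PBM fluorescence) in presence of ETS1, normalised to RUNX1-only experiment: Full-length recombinant human ETS1 or RUNX1 bound to double-stranded 36-bp genomic probes on microarrays, detected by protein-specific primary antibody and Alexa488 secondary, spot fluorescence as median of four replicate spots.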
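Throughout, for RUNX1 binding intensity (PBM fluorescence), RUNX1 alone: Full-length recombinant human RUNX1 bound to double-stranded 36-bp genomic probes on a high-density microarray, scored as Alexa488 fluorescence per spot via anti-RUNX1 antibody, median of four replicate spots.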

Sequence of RUNX1 (Q01196 whole entry): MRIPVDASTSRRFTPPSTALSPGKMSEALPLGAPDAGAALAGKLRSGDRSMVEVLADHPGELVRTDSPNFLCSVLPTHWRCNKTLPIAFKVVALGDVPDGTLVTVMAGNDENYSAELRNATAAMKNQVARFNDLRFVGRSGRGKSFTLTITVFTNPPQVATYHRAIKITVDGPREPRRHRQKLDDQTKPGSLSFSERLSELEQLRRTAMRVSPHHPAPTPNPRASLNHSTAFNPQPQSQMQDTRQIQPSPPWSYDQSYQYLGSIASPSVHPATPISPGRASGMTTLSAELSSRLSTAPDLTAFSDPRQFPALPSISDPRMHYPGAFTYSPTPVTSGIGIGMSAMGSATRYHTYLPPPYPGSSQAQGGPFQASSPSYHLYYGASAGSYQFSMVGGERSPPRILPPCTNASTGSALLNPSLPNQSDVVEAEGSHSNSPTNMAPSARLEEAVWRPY

Row | Sequence | RUNX1 binding intensity (RUNX1 [1]) | ETS1 binding intensity (ETS1) | RUNX1 binding intensity (RUNX1 [2])
1 | GGAGGCGGAAGTGGAGGTTGTTGTGGCTCCGAGGGC | 727 | 1950 | 1100
2 | GGCCGGGGGCAGGAAGCTGCGGCGCTGGCTCCCCCC | 649 | 3390 | 884
3 | GGGCTCGGGGAGGAAGCGGTGGTTTCTCTTTGAAGC | 729 | 907 | 970
4 | CCTCTTGCTGCCTCTTCCTGTGGTCTTTTCTCTGTC | 1840 | 951 | 2720
5 | CAGCTTTCCGGCCTGCAGCACAGGCAATGTGGTTTT | 1020 | 554 | 2150
6 | CTCGTGCGTCACTTCCGCCCCGCAGACCCGCCCACT | 1050 | 2940 | 2420
7 | GGCGGAAGCTGCCGCTGCCTTGCGCCCCCACACACG | 818 | 685 | 1040
8 | AGGCTGTGGCGGAAGTGGTCGCGTTACCGCTTGTTT | 712 | 12100 | 3760
9 | TACAATTCGCACCGGAACTTGCGGCCCGGCTTCATT | 729 | 4640 | 963
10 | ACGCGCTCCCTCACTTCCTGCGGCTTTTGGTCCCTC | 1880 | 1500 | 2800
11 | CAGCTAGCCGGAAGAAGCTGCGGCGACAGCGTCCTG | 759 | 2110 | 1020
12 | CGAGGGAGCCGGAAAGATGGTGGTTACCAGATCTGC | 766 | 992 | 926
13 | AAACTACTTTCCTTCCTACCAAAACCACACTAAAGA | 2140 | 844 | 1920
14 | CTTATCTTCTTCCTGTGAGCTGTGTGTGGGTGGCTC | 942 | 397 | 1580
15 | GCCGTGGGTACGACCGGAAGCCGCAGGTGGGTGAAG | 772 | 35000 | 1540
16 | TACCCCGCCGGAAGCCCCCTGCTCTGTGGGAACCGG | 894 | 3660 | 1270
17 | CTCCTTCCTGATCGGGCAGGAACTAACCACAGGAGG | 825 | 2480 | 1130
18 | AACTAGGCTTTTCTTTCCTGTGGTCCTTAAGGAGGC | 929 | 329 | 1020
19 | CTCCGATTGAGAACAGGAAGCCACAGGCCAATACAA | 831 | 3260 | 931

Row | Sequence | RUNX1 binding intensity (RUNX1 [1]) | ETS1 binding intensity (ETS1) | RUNX1 binding intensity (RUNX1 [2])
20 | AGCCCGCCGGAAACTAGCGTCACCGCGCCAAGGTTC | 691 | 1250 | 1160
21 | AGCGCCACACTTCCGCTTTGCGGCAGTGTGCGCCCC | 730 | 3280 | 1890
22 | GCTGCTTCCGGCCGCTGGTCGCAGGGCTGCGGGACT | 677 | 1000 | 1760
23 | CTCTTCAGCAGGAAATGATGTGGTAAAACAGGGTTA | 856 | 10100 | 1390
24 | CAGTTTGCCCCGGATGTTGACCGCCTTGAAGTCGTA | 910 | 4900 | 1380
25 | ACGTACGGGATGTGGGAGGTTTGTTTTGACCACACC | 830 | 936 | 1160
26 | ATGCTAGAAAGCAGGAAGCCACAGACACGCCCCAAC | 857 | 1120 | 875
27 | CAAGAGGAACCGGAACTTTGGAAACCACATTCTTAT | 911 | 4800 | 1480
28 | CAGGGTGGAAACAGGAAGAGAAACCACACTTAACCT | 845 | 7190 | 1070
29 | GCCGGGCACTTCCTGTGGAGGCCGCAGCGGGTGCGC | 709 | 1560 | 1780
30 | CCGGTCCGCTCGCCGGAAATGCGGGCTCTCCTGCCG | 815 | 10400 | 1240
31 | GGTAAAGCAACAGGATGTGGGTGTCTGACTTACAAT | 700 | 6760 | 1790
32 | TTAAGGAGCTTCCGGGGCCGCGGGTAGAGGCGGGTG | 676 | 741 | 1420
33 | TACCCAGAAAGGAAGTGGAACCTGCGGTGAGGCCCC | 875 | 5650 | 1950
34 | GACCAATGTAAACAAGGATGTGGGTTCTCCGGCCAC | 785 | 3290 | 1190
35 | TTTCCTCGGATTCCCGGATGTGGGTGAGTTCATTTG | 809 | 9630 | 2000
36 | GACCAGGCGAGAGGATGTGGGTATGAGGGAGGAGCT | 835 | 1640 | 1090
37 | CCCCGGGAAGGGAAGTTTGTGGCGGAGGAGGTTCGT | 805 | 589 | 934
